# Reference: PubChem BioAssay (EPA / NIEHS)
# Inconclusive results are not listed. Activity calls are given as the source filed them. The calls were made as follows: active = hit-call score of the fitted dose curve at least 0.9, where 1 is the maximum; inconclusive = response in the unintended direction; inactive = score below 0.9.
# Tests used:
# [1] = biological target: AR (gene 367) (UniProt P10275); assay: ACEA_AR_antagonist_80hr: ACEA Biosciences xCELLigence Real-Time Cell Analysis on Androgen Receptor Antagonism for Proliferation (AID 2283787);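 also: 22Rv1 human prostate cancer cells with growth followed by electrical impedance; hits lower the impedance growth signal relative to DMSO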
# Chain of AR (gene 367) (P10275 whole entry, looked up): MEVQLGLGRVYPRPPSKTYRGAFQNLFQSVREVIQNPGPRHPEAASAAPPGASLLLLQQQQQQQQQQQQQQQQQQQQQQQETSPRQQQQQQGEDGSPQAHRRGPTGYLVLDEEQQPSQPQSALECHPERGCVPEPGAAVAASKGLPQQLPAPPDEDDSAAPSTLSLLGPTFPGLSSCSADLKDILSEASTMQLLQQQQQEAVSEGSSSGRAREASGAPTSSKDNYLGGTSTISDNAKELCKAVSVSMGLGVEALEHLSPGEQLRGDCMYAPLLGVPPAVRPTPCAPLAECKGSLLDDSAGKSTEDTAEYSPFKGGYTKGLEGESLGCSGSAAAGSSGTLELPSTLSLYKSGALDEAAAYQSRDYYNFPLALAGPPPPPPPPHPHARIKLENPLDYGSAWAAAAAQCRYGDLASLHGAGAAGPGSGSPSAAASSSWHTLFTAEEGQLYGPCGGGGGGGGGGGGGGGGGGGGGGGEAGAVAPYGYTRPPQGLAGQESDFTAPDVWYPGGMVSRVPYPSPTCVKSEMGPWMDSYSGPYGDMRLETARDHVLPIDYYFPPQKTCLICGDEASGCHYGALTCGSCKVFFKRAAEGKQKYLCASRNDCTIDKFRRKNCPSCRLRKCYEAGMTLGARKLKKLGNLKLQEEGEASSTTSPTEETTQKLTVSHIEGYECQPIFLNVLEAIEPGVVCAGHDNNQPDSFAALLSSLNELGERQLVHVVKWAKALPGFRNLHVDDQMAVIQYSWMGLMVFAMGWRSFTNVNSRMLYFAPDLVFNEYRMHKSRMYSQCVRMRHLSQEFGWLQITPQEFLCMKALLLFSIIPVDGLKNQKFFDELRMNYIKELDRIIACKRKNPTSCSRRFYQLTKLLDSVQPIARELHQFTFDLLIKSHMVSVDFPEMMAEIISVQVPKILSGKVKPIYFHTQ
# How it was run: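 Using 22Rv1 cells held in assay medium, we dosed compounds (100 uM maximum final, 1:4 serial, eight points, 0.5% DMSO at top) and recorded cell-electrode impedance; the 80 hr timepoint was analyzed against DMSO.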
# [2] = ATG_M_19_XSP1: Attagene TRANS-FACTORIAL Multi-Species (XSP1) HepG2 Assay for M19 Transcription Factor (Internal Marker) (AID 2283798)
# How it was run: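 Readout is reporter mRNA induction quantified via RT-PCR, 6-FAM labeling, HpaI digestion and capillary electrophoresis, fitted in the positive direction versus DMSO baseline. Transfected HepG2 cells exposed 24 h, medium including 3 nM 6-alpha-fluorotestosterone.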
# [3] = ATG_M_32_XSP1: Attagene TRANS-FACTORIAL Multi-Species (XSP1) HepG2 Assay for M32 Transcription Factor (Internal Marker) (AID 2283799)
# How it was run: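 Reporter transcripts from the M32 internal-control unit measured by RT-PCR, FAM labelling, HpaI digestion and capillary electrophoresis after 24 h compound exposure of transfected HepG2, 3 nM 6-alpha-fluorotestosterone included; DMSO baseline, positive-direction fit.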
# [4] = biological target: Peroxisome proliferator-activated receptor gamma (Homo sapiens) (UniProt P37231); assay: ATG_hPPARg_XSP1: Attagene TRANS-FACTORIAL Multi-Species (XSP1) HepG2 Assay for human Peroxisome Proliferator-activated Receptor gamma (PPARg) (AID 2283800)
# Chain of Peroxisome proliferator-activated receptor gamma (Homo sapiens) (P37231 whole entry, looked up, the tested form may be a part): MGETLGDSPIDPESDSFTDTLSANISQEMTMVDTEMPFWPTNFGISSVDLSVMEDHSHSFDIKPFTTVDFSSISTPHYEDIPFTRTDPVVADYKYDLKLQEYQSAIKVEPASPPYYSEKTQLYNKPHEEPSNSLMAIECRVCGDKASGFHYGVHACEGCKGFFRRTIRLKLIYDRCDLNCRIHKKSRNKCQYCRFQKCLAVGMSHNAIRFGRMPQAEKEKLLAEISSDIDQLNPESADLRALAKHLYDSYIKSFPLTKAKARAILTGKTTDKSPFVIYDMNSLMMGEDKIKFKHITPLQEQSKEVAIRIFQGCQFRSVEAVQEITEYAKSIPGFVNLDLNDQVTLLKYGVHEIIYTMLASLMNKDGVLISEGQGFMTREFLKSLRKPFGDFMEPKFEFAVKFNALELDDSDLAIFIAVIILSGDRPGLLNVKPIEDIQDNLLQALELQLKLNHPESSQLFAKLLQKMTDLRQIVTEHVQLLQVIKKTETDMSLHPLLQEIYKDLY
# How it was run: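 Reporter mRNA induction, measured by RT-PCR with capillary electrophoresis 24 h after dosing, scored as gain over DMSO. Transfected HepG2 cells express exogenous NR-Gal4 chimeras driving GAL4-UAS reporters; medium includes 3 nM 6-alpha-fluorotestosterone.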
# [5] = system: zebrafish Peroxisome Proliferator-activated Receptor gamma (PPARg), gene 557037; assay: ATG_zfPPARg_XSP1: Attagene TRANS-FACTORIAL Multi-Species (XSP1) HepG2 Assay for zebrafish Peroxisome Proliferator-activated Receptor gamma (PPARg) (AID 2283801)
# Procedure: ATG_XSP1_multi-species_TRANS is a cell-based, multiplexed assay created by modifying the existing Attagene TRANS-FACTORIAL system to include a panel of nuclear receptors from some or all the following species: human (Homo sapiens), mouse (Mus musculus), frog (Xenopus laevis), zebrafish (Danio rerio), chicken (Gallus gallus), and turtle (Chrysemys picta). The ECOTOX-FACTORIAL format uses HepG2, a human liver cell line, with measurements taken at 24 hours after chemical dosing in a 24-well plate. Xsp1 included 3 nM 6-alpha-fluorotestosterone to partially stimulate the androgen receptor.ATG_zfPPARg_XSP1 is one of 29 assay components measured or calculated from the ATG_XSP1_multi-species_TRANS assay. It is designed to make measurements of mRNA induction, a form of inducible reporter, as detected with fluorescence intensity signals by Reverse transcription polymerase chain reaction (RT-PCR) and Capillary electrophoresis technology.The assay endpoint ATG_zfPPARg_XSP1 was analyzed in the positive analysis fitting direction relative to DMSO as the negative control and baseline of activity. Using a type of inducible reporter, measures of mRNA for gain-of-signal activity can be used to understand the reporter gene at the transcription factor-level as they relate to the gene PPARg. Furthermore, this assay endpoint can be referred to as a primary readout, because this assay has produced multiple assay endpoints where this one serves a reporter gene function. To generalize the intended target to other relatable targets, this assay endpoint is annotated to the nuclear receptor intended target family, where the subfamily is non-steroidal.
# Human liver HepG2 cells are transiently transfected with multiple reporter transcription units (MRTUs) in 6-well plates using FuGene 6 reagent (Roche; 3 ml FuGene/1 mg DNA). The MRTU constructs are regulated by a cis-regulating element (promoter). […] A major difference between the CIS and TRANS system is that in CIS activities of endogenous TFs are measured, whereas the TRANS assay evaluates changes in activities of exogenous, chimeric NR-Gal4 proteins. […] At the end of 24 hour incubation, total RNA was isolated using TriZol reagent (Invitrogen). The isolated RNA is then reverse-transcribed using oligo(dT) primer and Mo-MLV reverse transcriptase (Invitrogen) with DNAse I (Ambion) treatment for 30 min. […] The fragments were purified using Qiaquick PCR columns (Qiagen), analyzed on an ABI 3130xL genetic analyzer (Applied Biosystems) with peak positions identified by using a set of X-rhodamine (ROX)-labeled MapMarker1000 molecular weight standards (BioVentures). […]
# [6] = biological target: mouse Peroxisome Proliferator-activated Receptor gamma (PPARg), Pparg (gene 19016) (UniProt P37238); assay: ATG_mPPARg_XSP1: Attagene TRANS-FACTORIAL Multi-Species (XSP1) HepG2 Assay for mouse Peroxisome Proliferator-activated Receptor gamma (PPARg) (AID 2283802)
# Chain of mouse Peroxisome Proliferator-activated Receptor gamma (PPARg), Pparg (gene 19016) (P37238 whole entry, looked up, the tested form may be a part): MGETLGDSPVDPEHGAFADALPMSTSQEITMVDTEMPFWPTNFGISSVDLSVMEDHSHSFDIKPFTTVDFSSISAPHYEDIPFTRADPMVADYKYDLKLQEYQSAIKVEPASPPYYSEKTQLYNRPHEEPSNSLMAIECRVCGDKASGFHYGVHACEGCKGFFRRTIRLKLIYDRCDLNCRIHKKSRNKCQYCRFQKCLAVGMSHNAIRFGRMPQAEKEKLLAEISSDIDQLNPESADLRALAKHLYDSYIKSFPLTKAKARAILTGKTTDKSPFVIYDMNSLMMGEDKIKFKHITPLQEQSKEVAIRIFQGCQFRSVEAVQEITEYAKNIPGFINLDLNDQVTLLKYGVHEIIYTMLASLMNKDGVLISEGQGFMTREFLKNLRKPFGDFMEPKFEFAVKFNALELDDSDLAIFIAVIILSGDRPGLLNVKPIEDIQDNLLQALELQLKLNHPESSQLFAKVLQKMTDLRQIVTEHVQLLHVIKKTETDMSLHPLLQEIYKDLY
# How it was run: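 Readout is reporter mRNA induction, measured by RT-PCR with 6-FAM labelling, HpaI digestion and capillary electrophoresis, 24 h post-dose relative to DMSO. Transient multi-reporter transfection of human HepG2 with mouse PPARg–GAL4 fusion; 3 nM 6-alpha-fluorotestosterone included.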
# [7] = biological target: Estrogen receptor beta (Homo sapiens) (UniProt Q92731); assay: ATG_hERb_XSP1: Attagene TRANS-FACTORIAL Multi-Species (XSP1) HepG2 Assay for human Estrogen Receptor (ESR2) (AID 2283788)
# Chain of Estrogen receptor beta (Homo sapiens) (Q92731 whole entry, looked up, the tested form may be a part): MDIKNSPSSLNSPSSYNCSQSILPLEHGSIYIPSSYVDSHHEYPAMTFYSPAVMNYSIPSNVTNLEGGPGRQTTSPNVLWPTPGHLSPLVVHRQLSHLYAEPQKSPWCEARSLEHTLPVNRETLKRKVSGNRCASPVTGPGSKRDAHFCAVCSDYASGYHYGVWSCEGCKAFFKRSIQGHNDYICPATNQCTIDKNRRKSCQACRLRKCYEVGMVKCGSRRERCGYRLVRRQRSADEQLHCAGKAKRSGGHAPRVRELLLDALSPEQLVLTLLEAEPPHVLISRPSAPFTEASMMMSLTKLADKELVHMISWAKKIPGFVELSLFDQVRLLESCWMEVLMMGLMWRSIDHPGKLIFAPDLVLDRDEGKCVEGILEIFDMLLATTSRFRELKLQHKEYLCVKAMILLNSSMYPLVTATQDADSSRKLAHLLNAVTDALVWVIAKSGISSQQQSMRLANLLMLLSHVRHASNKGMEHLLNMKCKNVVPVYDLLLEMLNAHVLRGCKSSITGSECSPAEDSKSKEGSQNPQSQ
# How it was run: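 Multiplexed trans-activation in transfected HepG2: ERβ-Gal4 reporter transcripts after 24 h treatment, detected by RT-PCR plus capillary electrophoresis.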
# [8] = biological target: GAL4 Transcription Factor (Internal Marker), GAL4 (gene 855828) (UniProt P04386); assay: ATG_GAL4_XSP1: Attagene TRANS-FACTORIAL Multi-Species (XSP1) HepG2 Assay for GAL4 Transcription Factor (Internal Marker) (AID 2283789)
# Chain of GAL4 Transcription Factor (Internal Marker), GAL4 (gene 855828) (P04386 whole entry, looked up, the tested form may be a part): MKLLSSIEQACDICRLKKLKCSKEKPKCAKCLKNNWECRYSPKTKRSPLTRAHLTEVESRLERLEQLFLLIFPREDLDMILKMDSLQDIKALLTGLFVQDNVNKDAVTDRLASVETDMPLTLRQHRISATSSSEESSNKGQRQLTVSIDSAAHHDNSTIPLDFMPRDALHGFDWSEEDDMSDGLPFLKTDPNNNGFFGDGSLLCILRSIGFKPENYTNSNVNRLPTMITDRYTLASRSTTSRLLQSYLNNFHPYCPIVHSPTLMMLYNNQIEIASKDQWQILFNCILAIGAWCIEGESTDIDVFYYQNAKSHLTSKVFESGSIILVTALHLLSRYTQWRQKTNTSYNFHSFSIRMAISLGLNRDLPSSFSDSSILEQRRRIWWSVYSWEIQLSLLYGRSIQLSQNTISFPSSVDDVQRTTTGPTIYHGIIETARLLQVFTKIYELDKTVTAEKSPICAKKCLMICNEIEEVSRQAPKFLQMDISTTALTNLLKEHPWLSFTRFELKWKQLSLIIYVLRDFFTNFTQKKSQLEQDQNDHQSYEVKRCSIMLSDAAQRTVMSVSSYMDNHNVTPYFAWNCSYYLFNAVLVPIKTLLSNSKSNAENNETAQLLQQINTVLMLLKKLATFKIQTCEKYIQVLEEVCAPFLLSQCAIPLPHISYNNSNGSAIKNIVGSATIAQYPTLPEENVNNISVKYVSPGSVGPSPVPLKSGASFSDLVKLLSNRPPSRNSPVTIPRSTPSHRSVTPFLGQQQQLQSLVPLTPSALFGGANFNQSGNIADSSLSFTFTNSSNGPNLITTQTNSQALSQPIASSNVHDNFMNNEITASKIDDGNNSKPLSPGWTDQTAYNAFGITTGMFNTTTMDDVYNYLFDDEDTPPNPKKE
# How it was run: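 This background-control endpoint measures GAL4-driven reporter mRNA via RT-PCR and capillary electrophoresis of labelled fragments. Transiently transfected HepG2 cells were treated 24 h, with 3 nM 6-alpha-fluorotestosterone included, and gain-of-signal was fitted against DMSO.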
# [9] = ATG_M_06_XSP1: Attagene TRANS-FACTORIAL Multi-Species (XSP1) HepG2 Assay for M06 Transcription Factor (Internal Marker) (AID 2283790)
# How it was run: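 This background-control readout tracks M06 reporter mRNA, measured by RT-PCR and capillary electrophoresis. HepG2 cells transiently carrying the GAL4-UAS reporter panel were dosed for 24 h with 3 nM 6-alpha-fluorotestosterone added for partial AR stimulation; increases were scored relative to DMSO.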
# [10] = ATG_M_61_XSP1: Attagene TRANS-FACTORIAL Multi-Species (XSP1) HepG2 Assay for M61 Transcription Factor (Internal Marker) (AID 2283797)
# How it was run: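 Background-control readout: reporter transcripts measured by RT-PCR and capillary electrophoresis 24 h after dosing transiently transfected HepG2 multi-reporter cells, with 3 nM 6-alpha-fluorotestosterone present. Fitted in the positive direction relative to DMSO.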
compound,measurement,setting,value
COc1ccc(-c2ccccc2)cc1NNC(=O)OC(C)C,outcome,[1],inactive
CSC(=O)c1c(C(F)F)nc(C(F)(F)F)c(C(=O)SC)c1CC(C)C,outcome,[2],inactive
same,outcome,[3],inactive
same,AC50,[4],7.26 µM (active)
same,outcome,[5],inactive
same,AC50,[6],3.94 µM (active)
Nc1c(Cl)c(F)nc(OCC(=O)O)c1Cl,outcome,[1],inactive
COP(=S)(OC)Oc1ccc([N+](=O)[O-])c(C)c1,AC50,[7],64 µM (active)
same,outcome,[8],inactive
same,outcome,[9],inactive
same,outcome,[10],inactive
same,outcome,[3],inactive
same,AC50,[4],64.4 µM (active)
same,outcome,[5],inactive
same,AC50,[6],100 µM (active)
CC1(C)CCC(=Cc2ccc(Cl)cc2)C1(O)Cn1cncn1 (stereo not given),AC50,[1],13.1 µM (active)
same,AC50,[7],46.6 µM (active)
same,outcome,[9],inactive
same,outcome,[10],inactive
same,outcome,[2],inactive
same,outcome,[3],inactive
same,outcome,[4],inactive
same,outcome,[6],inactive
CCCCC(O)(Cn1cncn1)c1ccc(Cl)cc1Cl (stereo not given),AC50,[1],57.3 µM (active)
COP(=S)(OC)SCn1nnc2ccccc2c1=O,AC50,[1],83.1 µM (active)
Cc1c(COC(=O)[C@@H]2[C@H](/C=C(\Cl)C(F)(F)F)C2(C)C)cccc1-c1ccccc1,AC50,[7],100 µM (active)
same,outcome,[9],inactive
same,outcome,[10],inactive
same,outcome,[2],inactive
same,outcome,[3],inactive
same,outcome,[4],inactive
same,AC50,[6],42.5 µM (active)
CCCCOCN(C(=O)CCl)c1c(CC)cccc1CC,AC50,[1],75.7 µM (active)
CC(C)NC(=O)N1CC(=O)N(c2cc(Cl)cc(Cl)c2)C1=O,outcome,[8],inactive
same,outcome,[2],inactive
same,outcome,[3],inactive
same,AC50,[4],31.3 µM (active)
same,AC50,[6],30.4 µM (active)
COC(=O)N(C(=O)N1CO[C@@]2(C(=O)OC)Cc3cc(Cl)ccc3C2=N1)c1ccc(OC(F)(F)F)cc1,AC50,[1],40 µM (active)
CCOP(=O)(OCC)Oc1nc(Cl)c(Cl)cc1Cl,AC50,[1],76 µM (active)
